A selection: hits, their analogues and other compounds. The true share with any hit is near 1.9%.
PME-1 inh – blocks human protein phosphatase methylesterase 1; Q9Y570; recombinant PME-1, FP-Rh probe fluorescence polarization; inhibition, % at 5.9 µM; 0.53% of 320,000 active; AID 2130;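 active means inhibition above the campaign mean of all compounds plus 3 SD, cut at about 26% in these data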;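 further: competitive labeling of PME-1 active site by serine hydrolase directed probe; inhibitors block probe labeling so polarization falls and inhibition rises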
PREPL inhibitor – inhibitors of human prolyl oligopeptidase-like enzyme PREPL. Q4J6C6. recombinant PREPL, fluorescence polarization activity-based probe. inhibition, % at 5.96 µM. 0.68% of 320,000 active. AID 2751; in the data active means inhibition above about 43%
Target sequence (Q4J6C6 whole entry, looked up): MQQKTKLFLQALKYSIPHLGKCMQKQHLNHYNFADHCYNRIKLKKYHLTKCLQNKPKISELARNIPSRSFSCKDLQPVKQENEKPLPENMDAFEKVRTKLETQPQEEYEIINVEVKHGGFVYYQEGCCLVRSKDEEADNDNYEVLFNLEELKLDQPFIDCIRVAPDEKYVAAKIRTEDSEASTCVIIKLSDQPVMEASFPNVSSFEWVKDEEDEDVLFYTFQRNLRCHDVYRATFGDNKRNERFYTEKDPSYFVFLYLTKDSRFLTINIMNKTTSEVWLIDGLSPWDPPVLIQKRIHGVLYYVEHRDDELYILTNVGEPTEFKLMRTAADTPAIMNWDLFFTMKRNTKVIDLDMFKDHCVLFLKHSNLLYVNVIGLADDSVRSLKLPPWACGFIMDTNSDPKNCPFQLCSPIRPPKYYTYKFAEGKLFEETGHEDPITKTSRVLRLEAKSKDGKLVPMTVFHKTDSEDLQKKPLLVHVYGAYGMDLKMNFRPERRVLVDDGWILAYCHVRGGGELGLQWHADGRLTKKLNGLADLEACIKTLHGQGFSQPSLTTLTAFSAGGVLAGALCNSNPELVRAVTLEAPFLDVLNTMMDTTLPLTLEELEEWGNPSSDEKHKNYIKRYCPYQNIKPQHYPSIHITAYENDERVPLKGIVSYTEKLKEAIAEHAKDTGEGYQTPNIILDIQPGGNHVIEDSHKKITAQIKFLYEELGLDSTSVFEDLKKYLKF
Fam108B inh – Fam108B inhibition, counter-screen for RBBP9 inhibitors | AID 1947 | inhibition, % at 9.51 µM | 0.33% of 300,000 active | recombinant Fam108B, FP-Rh probe fluorescence polarization;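 active means inhibition above the screen mean inhibition plus 3 SD, computed separately per campaign, cut at about 18% in these data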;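 further: inhibitors lower polarization as less probe binds the enzyme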
GSTO1 inh – blocks human GSTO1 in RBBP9 counter-screen | 1.1% of 300,000 active | inhibition, % at 5.96 µM | recombinant GSTO1, activity-based probe fluorescence polarization;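 active means inhibition above the campaign mean inhibition plus 3 SD, cut at about 35% in these data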
LYPLA2 counter – counter-screen for PME1 inhibitors: inhibitors of human LYPLA2 | O95372 | recombinant LYPLA2, FP-Rh probe fluorescence polarization | inhibition, % at 5.9 µM | 0.38% of 320,000 active;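 active means inhibition above the screen-wide mean plus 3 SD, limit set per campaign, cut at about 26% in these data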
LYPLA1 inh – LYPLA1 (human) inhibition in PME1 counter-screen. recombinant LYPLA1, FP-Rh probe fluorescence polarization. 0.16% of 320,000 active. AID 2174. O75608. inhibition, % at 5.9 µM;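 active means inhibition above the mean of all tested compounds plus 3 SD, set per campaign, cut at about 14% in these data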;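 further: inhibitors block serine hydrolase probe labeling of LYPLA1 so polarization falls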
Fam108b confirm – confirmation of mouse Fam108b serine hydrolase inhibitors; shares compounds with Fam108B inh; recombinant Fam108b, FP-Rh probe fluorescence polarization; inhibition, % at 9.51 µM; 44% of 930 active; AID 1978;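 active means inhibition above a limit from the primary screen, the mean over all compounds plus 3 SD, cut at about 19% in these data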;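 further: inhibitors free the probe so polarization falls as inhibition rises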
Large screens that a line does not name were inactive (follow-up assays come after a bar, where shown).

Cc1ccc(CN2C(=O)NC(=O)C3(Cc4c(nc5ccccn5c4=O)N4CCCCCC43)C2=O)cc1 (stereo not drawn)	GSTO1 inh 36
C=CC[C@@H](CC/C=C/C=C/CC/C=C\[C@@H]1CSC([C@@H]2C[C@@H]2C)=N1)OC	none (no result: PME-1 inh, Fam108B inh, GSTO1 inh, LYPLA2 counter, LYPLA1 inh)
Cc1c(N=Nc2c(O)n(C)c(=O)n(C)c2=O)c(=O)n(-c2ccccc2)n1C	GSTO1 inh 39
O=C1NC(=O)N(Cc2ccccc2)C(=O)/C1=C\N1CCCc2ccccc21	GSTO1 inh 38
O=C1NC(=O)N(Cc2ccccc2)C(=O)/C1=C\c1ccco1	none
Cc1ccc(C(O)P(=O)(Oc2ccccc2)Oc2ccccc2)cc1 (stereo not drawn)	PME-1 inh 38
O=C1NC(=O)N(c2ccccc2)C(=O)/C1=C\c1ccc([N+](=O)[O-])s1	Fam108B inh 19 | Fam108b confirm inactive
COc1cc(/C=C/c2nc3ccccc3c(=O)n2-c2ccccc2O)ccc1O	none
C1CCC2CCCCC2C1 (stereo not drawn)	none (no result: Fam108B inh, GSTO1 inh)
CN(C)[C@@H]1C(=O)C(C(N)=O)=C(O)[C@@]2(O)C(=O)C3=C(O)c4c(O)cccc4[C@@](C)(O)[C@H]3C[C@@H]12	Fam108B inh 52, GSTO1 inh 66 | Fam108b confirm 55
O=P(Oc1ccccc1)(Oc1ccccc1)C(O)c1ccccc1 (stereo not drawn)	PME-1 inh 46
CCC(C)N1C(=O)/C(=C/c2ccc3c(c2)CCN3CCCCl)C(=O)NC1=S (stereo not drawn)	GSTO1 inh 37
CN1CCc2nc(N)c(C#N)c(-c3ccccc3)c2C1	GSTO1 inh 36
CCCCn1c(NC(=O)c2ccc(Br)o2)c(C(=O)OCC)c2nc3ccccc3nc21	PME-1 inh 34, Fam108B inh 59, GSTO1 inh 90, LYPLA2 counter 89, LYPLA1 inh 81
Cc1ccc2c(c1Cl)NC(C(=O)O)C1CC(Sc3ccccc3[N+](=O)[O-])C(Cl)C21 (stereo not drawn)	Fam108B inh 27, GSTO1 inh 36 | Fam108b confirm inactive
C[C@]12C[C@H](O)[C@@H](O)CC1=CCC1C2CC[C@@]2(C)C1CC[C@@H]2O (stereo partly drawn)	none (no result: PME-1 inh, Fam108B inh, GSTO1 inh, LYPLA2 counter, LYPLA1 inh)
CN1CCc2nc3sc(C#N)c(N)c3c(-c3cccs3)c2C1	none
CC(C)CCOP(N)(=O)Oc1ccccc1 (stereo not drawn)	none
COc1ccc(CNC(=O)/C=C/c2ccc3[nH]cc(CCN(C)C)c3c2)cc1	none
Cc1[nH]n(-c2ccccc2)c(=O)c1C(c1ccc([N+](=O)[O-])cc1)c1c(C)[nH]n(-c2ccccc2)c1=O	GSTO1 inh 59
COC12CCC3(CC1C(C)(O)C(C)(C)C)[C@H]1Cc4ccc(OC5OC(C(=O)O)[C@@H](O)C(O)[C@H]5O)c5c4[C@@]3(CCN1CC1CC1)C2O5 (stereo partly drawn)	none (no result: PME-1 inh, Fam108B inh, GSTO1 inh, LYPLA2 counter, LYPLA1 inh)
NP(=O)(OCCCc1ccccc1)Oc1ccccc1Cl (stereo not drawn)	PME-1 inh 59
O=c1[nH]c(=S)n(-c2ccccc2F)c(O)c1C=Nc1ccc(N2CCOCC2)cc1	GSTO1 inh 43
N#Cc1ccccc1Cn1cc(C(=O)c2ccco2)c2ccccc21	none
O=C1CN=C(c2ccccc2)c2cc(Br)ccc2N1Cc1cc(=O)n2ccccc2n1	PREPL inhibitor 50
O=C1NC(=O)N(CCC2=CCCCC2)C(=O)/C1=C/c1ccc(O)cc1	GSTO1 inh 35
CN1C2CCC1CC(=NO)C2	none
CN[C@H]1C[C@H]2O[C@@](C)([C@H]1OC)n1c3ccccc3c3c4c(c5c6ccccc6n2c5c31)C(=O)NC4	PME-1 inh 52, PREPL inhibitor 76, Fam108B inh 48
CC(C)CCOP(N)(=O)Oc1ccccc1Cl (stereo not drawn)	PME-1 inh 30
CC1=NN(c2ccccc2)C(=O)C1/C=C1\C(=O)NC(=O)N(c2cc(C)cc(C)c2)C1=O (stereo not drawn)	GSTO1 inh 36
O=C1NC(=O)C2(Cc3ccccc3N3CCCC32)C(=O)N1c1cccc(Cl)c1 (stereo not drawn)	none
O=c1[nH]c(=S)n(-c2ccc(Br)cc2)c(O)c1C=Nc1ccc(N2CCOCC2)cc1	none
CCC(C)NC(=O)c1c(N)n(CCCOC)c2nc3ccccc3nc12 (stereo not drawn)	GSTO1 inh 61
NS(=O)(=O)c1ccc(N=Nc2c(O)[nH]c(=S)[nH]c2=O)cc1	none
CN1CCCN(C(=O)COc2ccc(F)cc2F)CC1	none
Cc1cccc(N2C(=O)NC(=O)/C(=C/c3cc4c(cc3[N+](=O)[O-])OCO4)C2=O)c1	PME-1 inh 45
CN(C)C1(c2nnnn2CCOC(=O)Nc2ccc(Cl)cc2)CCCCC1	PME-1 inh 37
CC(C)(O)/C=C/C(=O)[C@](C)(O)C1[C@H](O)C[C@@]2(C)C3CC=C4C(C[C@H](O)[C@@H](O)C4(C)C)[C@]3(C)C(=O)C[C@]12C (stereo partly drawn)	none (no result: PME-1 inh, Fam108B inh, GSTO1 inh, LYPLA2 counter, LYPLA1 inh)
CCCNC(=O)N1[C@H]2CC[C@@H]1C(C(=O)OC)=C(c1ccc(-c3ccccc3)c(F)c1)C2	none (no result: Fam108B inh, GSTO1 inh)
COc1cc(/C=C/c2nc3ccccc3c(=O)n2-c2cccc(O)c2)ccc1O	PME-1 inh 36
CCCCn1c(N)c(C(=O)NCCN2CCOCC2)c2nc3ccccc3nc21	none
Cc1ccccc1-n1c(O)c(/C=N/NC(=O)c2ccncc2)c(=O)[nH]c1=O	none
O=C(Nc1cccc2ccccc12)c1nn(C23CC4CC(CC(C4)C2)C3)cc1Br	none
CN1C(=O)C(c2ccccc2)C(=O)N(C)C1=O	none
O=C1NC(=O)N(Cc2ccco2)C(=O)/C1=C/c1cccn1CCOc1ccccc1Cl	PME-1 inh 51
Cc1ccccc1-n1c(O)c(/C=N/N2CCOCC2)c(=O)[nH]c1=S	none
CCC(=NCc1ccc2c(c1)OCO2)c1c(O)n(C2CCCCC2)c(=O)[nH]c1=O	PREPL inhibitor 45
O=C(Cn1cc(C(=O)c2ccccc2F)c2ccccc21)NC1CC1	none
N#Cc1ccccc1Cn1cc(C(=O)C2CC2)c2ccccc21	PME-1 inh 63
Cc1nc2ccccc2c(=O)n1-c1cc([N+](=O)[O-])cc([N+](=O)[O-])c1	none
CCC(=O)c1cn(Cc2ccccc2C#N)c2ccccc12	PME-1 inh 35
Cc1ccc(C)c(NC(=S)NCCc2cnc[nH]2)c1	none
NP(=O)(OCCCc1ccccc1)Oc1ccc(Cl)cc1 (stereo not drawn)	none
O=c1[nH]c(=S)[nH]c(O)c1N=Nc1cc(S(=O)(=O)Nc2ccc(Cl)cc2)ccc1Cl	PME-1 inh 41 (no result: Fam108B inh, GSTO1 inh)
CC1=NN(c2ccccc2)C(=O)C1/C=C1/C(=O)NC(=O)N(c2cc(C)cc(C)c2)C1=O (stereo not drawn)	none

Bioassay records (PubChem)
